Test results: PubChem BioAssay AID624483 (NMMLSC, 2012)
Screen size: about 360,000 compounds; about 11,000 (3.1%) were called active. About 2% were inconclusive and are not listed. The sample as a whole holds a higher share of actives than the screen did. A number with no mark means an inactive call. No stated cut-off is given here; in the data, active means fluorescence intensity above about 16000; inconclusive means no clear call, values can overlap the other calls; inactive means below that.

assay: counter-screen for toxin protease inhibitors: compound fluorescence, primary screen, artefact control for toxin protease inhibitor project, biochemical, multiplex microsphere, HTS (AID 624483); details: compound autofluorescence counterscreen, microsphere flow cytometry; active compounds read high

With CC(=O)NN=C(C)c1ccc(NC(=O)C2CC2)cc1 as the compound, how does the fluorescence intensity read?
The fluorescence intensity was 3420.

Which fluorescence intensity does the source give for O=C(CSc1ncccn1)NC(=O)NCc1ccccc1 here?
The fluorescence intensity was 10500.

With Cc1ccc(C(=O)N2CCCc3ccccc32)c(Cl)c1 as the compound, how does the fluorescence intensity read?
Its fluorescence intensity is 3770.

Which fluorescence intensity does the source give for O=C1Cc2ccccc2Sc2ccc(Cl)cc21 here?
Its fluorescence intensity is 6230.

For COc1ccc(/C=C2/CCCc3ccccc3C2=O)cc1, which fluorescence intensity is on record?
Its fluorescence intensity is 3030.

With C=CCSc1nc(Cc2ccc(Cl)cc2)nc2ccccc12 as the compound, how does the fluorescence intensity read?
The fluorescence intensity was 23600 (active).

Which fluorescence intensity does the source give for O=C(NCCc1ccccn1)c1ccc(COc2ccccc2)o1 here?
Its fluorescence intensity is 19400 (active).

With O=C(Nc1cccc(-c2nnc(-c3ccccc3)o2)c1)C1CCCO1 (centres undefined) as the compound, how does the fluorescence intensity read?
The fluorescence intensity was 8340.

Which fluorescence intensity does the source give for O=C(O)Cc1ccc(NC(=O)c2cccs2)cc1 here?
The fluorescence intensity was 19700 (active).

Which fluorescence intensity does the source give for CC(=O)N1CCC(N(C(=O)Nc2ccc(Cl)cc2)C(C)C)CC1 here?
Its fluorescence intensity is 4610.

With Cn1c(=O)[nH]c(=O)c2c1[nH]c(=S)n2Cc1ccccc1 as the compound, how does the fluorescence intensity read?
The fluorescence intensity was 5200.

For NCCCCC(C(=O)O)N(C(=O)OCc1ccccc1)C(=O)OCc1ccccc1 (centres undefined), which fluorescence intensity is on record?
The fluorescence intensity was 4320.

For CN(C)c1ccnc(Oc2ccc(F)cc2)c1C#N, which fluorescence intensity is on record?
The fluorescence intensity was 8110.

Which fluorescence intensity does the source give for CCOC(=O)c1sc(NC(=O)CSc2nc(C)cc(C(F)(F)F)n2)c(C#N)c1C here?
The fluorescence intensity was 20700 (active).

Which fluorescence intensity does the source give for CC(=O)c1cccc(-c2cnc3c(NC=O)cc(-c4ccccc4Oc4ccccc4)cn23)c1 here?
Its fluorescence intensity is 2970.

For CCN(C(=O)CSc1nc(N)cc(=O)[nH]1)C1CCS(=O)(=O)C1 (centres undefined), which fluorescence intensity is on record?
The fluorescence intensity was 3860.

With CCOc1ccc(NC(=O)CCS(=O)(=O)c2ccc3c(c2)CCCN3C(=O)CC)cc1 as the compound, how does the fluorescence intensity read?
The fluorescence intensity was 10500.

Which fluorescence intensity does the source give for CC1(C(=O)NS(=O)(=O)c2cccc(F)c2)CCN1C(=O)Cc1cc(F)ccc1F (centres undefined) here?
The fluorescence intensity was 3880.

Which fluorescence intensity does the source give for O=C(CSc1ncccn1)N1CCCC1 here?
Its fluorescence intensity is 5480.

With Cc1ccc(CN2CC(N3CCC(Cc4ccccc4)CC3)CS2(=O)=O)cc1 (centres undefined) as the compound, how does the fluorescence intensity read?
The fluorescence intensity was 6680.

Which fluorescence intensity does the source give for Cc1ccc2c(c1)N(CC(=O)N1CCCc3ccccc31)C(=O)C(C)O2 (centres undefined) here?
The fluorescence intensity was 22200 (active).

For COc1ccc(CNC(=O)c2ccc(-c3cccnc3)c3ccoc23)cc1OC, which fluorescence intensity is on record?
The fluorescence intensity was 3080.

With Nc1c(-c2ccc(F)cc2)cnc2ncnn12 as the compound, how does the fluorescence intensity read?
Its fluorescence intensity is 6020.

With CC(=O)N1Cc2cc(C(=O)NCc3cccc(F)c3)nc(-c3cccc(C4=CCCCC4)c3)c2[C@H]1CCO as the compound, how does the fluorescence intensity read?
Its fluorescence intensity is 5630.

For CCc1sc(C(=O)N2CCN(CC(=O)Nc3cccc(F)c3)CC2)cc1C, which fluorescence intensity is on record?
Its fluorescence intensity is 3730.

Which fluorescence intensity does the source give for CCOc1nc(-c2ccc(OC)cc2)ccc1-c1noc(-c2cc(OC)c(OC)c(OC)c2)n1 here?
Its fluorescence intensity is 20200 (active).

With C=CCc1cccc2cc(C(=O)N3CCN(C(=O)OCC)CC3)c(=O)oc12 as the compound, how does the fluorescence intensity read?
The fluorescence intensity was 19200 (active).

For CN(Cc1ccccc1)C(=O)C(=O)c1cn(CC(=O)N2CCCC2)c2ccccc12, which fluorescence intensity is on record?
The fluorescence intensity was 5870.

Which fluorescence intensity does the source give for Cc1cccc(NS(=O)(=O)c2cccc(C(=O)NNC(=O)c3ccccc3O)c2)c1 here?
Its fluorescence intensity is 3510.

With COC(=O)c1cccc(NC(=O)CSc2nc(C)cc(=O)[nH]2)c1 as the compound, how does the fluorescence intensity read?
The fluorescence intensity was 19300 (active).

Which fluorescence intensity does the source give for CN1C(=O)CC(N2CCN(c3ccccn3)CC2)C1=O (centres undefined) here?
Its fluorescence intensity is 20700 (active).

Which fluorescence intensity does the source give for CC(=O)N1Cc2cc(C(=O)NCc3cccc(F)c3)nc(-c3cccc(C4=CCCC4)c3)c2[C@H]1CCO here?
Its fluorescence intensity is 5550.

For CC(=O)c1ccc(N2C(=NC(=O)C(C)C)SC3CS(=O)(=O)CC32)cc1 (centres undefined), which fluorescence intensity is on record?
The fluorescence intensity was 4490.

With O=C(NC(=S)Nc1ccccc1N1CCCCC1)c1ccc(F)cc1 as the compound, how does the fluorescence intensity read?
Its fluorescence intensity is 6710.

Which fluorescence intensity does the source give for CCSc1ccccc1C(=O)NCc1ccc(OC)cc1 here?
Its fluorescence intensity is 24300 (active).

For CCN(CC)CCNc1nc(-c2ccc(OC(F)F)cc2)c(C)s1, which fluorescence intensity is on record?
The fluorescence intensity was 4700.

With CCCCOC(=O)NCN1C(=O)C2C3C=CC(C3)C2C1=O (centres undefined) as the compound, how does the fluorescence intensity read?
The fluorescence intensity was 3370.

Which fluorescence intensity does the source give for Cc1cccnc1C(NC(=O)C1CCN(Cc2ccc(Cl)c(Cl)c2)CC1)c1ccc(Cl)cc1 (centres undefined) here?
The fluorescence intensity was 3480.

With Cn1c(=O)c(=O)n(C)c2cc(S(=O)(=O)NCCN3CCN(c4ccccc4F)CC3)ccc21 as the compound, how does the fluorescence intensity read?
Its fluorescence intensity is 5840.

Which fluorescence intensity does the source give for C#CCCCc1nc2ccccc2c(=O)n1N here?
Its fluorescence intensity is 2060.

Which fluorescence intensity does the source give for Cc1cccc(NC(=O)c2ccc3nsnc3c2)c1C here?
Its fluorescence intensity is 2560.

Which fluorescence intensity does the source give for CCOc1ccc(OCC)c(NC(=O)C(NS(=O)(=O)c2ccc3c(c2)oc(=O)n3C)C(C)C)c1 (centres undefined) here?
Its fluorescence intensity is 20600 (active).

Which fluorescence intensity does the source give for CCc1ccc(NC(=O)CSc2nc3ccccc3c(=O)n2CCN2CCOCC2)cc1 here?
Its fluorescence intensity is 23500 (active).

For Cc1ccccc1Nc1nc(N)nc(CSc2ccccc2)n1, which fluorescence intensity is on record?
Its fluorescence intensity is 2510.

With O=C(NC1CCCC1)C1c2ccccc2OCC(=O)N1CC(F)(F)F (centres undefined) as the compound, how does the fluorescence intensity read?
The fluorescence intensity was 6700.

Which fluorescence intensity does the source give for COc1ccc(OC)c(Cc2nnc(CCC(=O)NC3CCCC3)o2)c1 here?
The fluorescence intensity was 2020.

Which fluorescence intensity does the source give for O=C(CN1CCN(c2ccccn2)CC1)NC1CCCCC1 here?
Its fluorescence intensity is 5140.

For C[C@H](NC(=O)CC[C@H]1O[C@@H](n2ccc(=O)[nH]c2=O)[C@H](O)[C@@H]1O)c1cccc2ccccc12, which fluorescence intensity is on record?
The fluorescence intensity was 5050.

With Cc1cc(C)n(-c2c(F)c(F)c(COC(=O)c3ccccc3)c(F)c2F)n1 as the compound, how does the fluorescence intensity read?
The fluorescence intensity was 3060.

For O=C(c1cc(-c2ccc(Cl)cc2)on1)N1CCN(c2ccccc2)CC1, which fluorescence intensity is on record?
Its fluorescence intensity is 4120.

With CCc1nc2ccc(C(=O)NCc3ccc(OC)cc3)cn2c1N(CC)Cc1cccc(Br)c1 as the compound, how does the fluorescence intensity read?
The fluorescence intensity was 4320.

With COc1ccc(-n2cnnc2SCC(=O)Nc2cccc(S(N)(=O)=O)c2)cc1 as the compound, how does the fluorescence intensity read?
Its fluorescence intensity is 5460.

For OC[C@H]1O[C@@H](c2nc(-c3nc(-c4ccc(F)cc4)no3)cs2)[C@H](O)[C@@H](O)[C@H]1O, which fluorescence intensity is on record?
Its fluorescence intensity is 4000.

Which fluorescence intensity does the source give for COc1ccc(-c2cc3c(c4c2ccn4C)C2CCC3C2)cn1 (centres undefined) here?
The fluorescence intensity was 2710.

With CCCS(=O)(=O)NC(=O)C1(C)CCN(C(=O)c2sccc2C)C1 (centres undefined) as the compound, how does the fluorescence intensity read?
Its fluorescence intensity is 3570.

Which fluorescence intensity does the source give for CCCNC(=O)CCc1c(C)nc2c(c(C)nn2-c2ccc(C)cc2)c1C here?
The fluorescence intensity was 3860.

With CCC(c1nnnn1-c1ccc2c(c1)OCCO2)N1CCN(c2ccc(C(F)(F)F)cn2)CC1 (centres undefined) as the compound, how does the fluorescence intensity read?
The fluorescence intensity was 5170.

With O=C(OCCN1C(=O)c2ccccc2C1=O)Oc1ccccc1 as the compound, how does the fluorescence intensity read?
Its fluorescence intensity is 4060.

With Cc1cc(C)c2nc(N(CCN(C)C)C(=O)/C=C/c3cccs3)sc2c1 as the compound, how does the fluorescence intensity read?
The fluorescence intensity was 4460.
